Records with an inconclusive call do not appear. Calls of active or inactive are those of the source. Calls come from the whole dose curve; as a rule, active = well fitted curve in the direction sought with a large enough effect; inconclusive = small, poorly fitted or top-dose-only effect, or another doubt; inactive = no such curve, though single readings can be large; an effect the other way counts as inactive or inconclusive.
Assays:
[1] = test system: Zika virus NS2B-NS3 protease (linked construct); test: Primary screen NINDS Rhodamine qHTS for Zika virus inhibitors (AID 1347160); note: nearly all actives have a fitted effect of over 55% in size
In short: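 Purified NS2B-NS3 protease with the NS2B hydrophilic domain joined by a flexible linker (25 nM) in 10 mM Tris-HCl pH 8.0, 0.01% Tween 20, preincubated 15 min at RT with compound; Rhodamine110 peptide substrate 1.5 µM; fluorescence change over 15 min; 4-parameter Hill fit.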

[2] = target: Calcium and integrin-binding protein 1 (Homo sapiens) (UniProt Q99828); test: Primary qHTS for Identification of Calcium Integrin Binding Protein 1 (CIB1) Competitor (AID 1508620);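 note: GST tagged CIB1 binding a fluorescein labelled alphaIIb integrin peptide tracer; top concentration of the series differs between compounds; % is set by controls: 0 for no effect and ±100 for the full control effect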
Sequence of Calcium and integrin-binding protein 1 (Homo sapiens) (Q99828 whole entry, looked up): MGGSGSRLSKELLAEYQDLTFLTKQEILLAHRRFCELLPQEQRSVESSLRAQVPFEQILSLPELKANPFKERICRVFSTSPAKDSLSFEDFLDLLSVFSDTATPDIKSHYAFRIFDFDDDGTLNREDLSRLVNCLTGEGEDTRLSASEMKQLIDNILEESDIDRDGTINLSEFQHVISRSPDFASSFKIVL
In short: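 Fluorescence polarization competition: GST-tagged CIB1 (1 uM final) preincubated with compound 15 min at room temperature, then FITC-labelled alphaIIb peptide (100 nM final) added. After 15 min at room temperature, polarization read at Ex 480/Em 540.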

[3] = Primary qHTS for inhibitors of nuclear receptor binding SET domain protein 2 (NSD2) in an isogenic RCH-ACV NSD2 p.E1099K mutant (9B) (AID 1645876); note: nearly all actives have a fitted effect of over 70% in size
[4] = target: Glutathione peroxidase 1 (Homo sapiens) (UniProt P07203); test: Primary qHTS Assay for Inhibitors of Recombinant Selenoprotein Glutathione Peroxidase 1 (GPX1) (AID 1845191); note: nearly all actives have a fitted effect of over 65% in size
Sequence of Glutathione peroxidase 1 (Homo sapiens) (P07203 whole entry, looked up): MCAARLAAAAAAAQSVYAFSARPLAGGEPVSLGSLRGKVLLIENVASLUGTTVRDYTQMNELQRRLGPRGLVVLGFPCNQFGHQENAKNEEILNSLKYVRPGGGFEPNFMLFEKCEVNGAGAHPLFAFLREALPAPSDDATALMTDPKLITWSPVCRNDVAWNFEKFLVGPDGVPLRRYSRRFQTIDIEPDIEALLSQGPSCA
In short: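 GR-coupled assay: compounds preincubated 30 min at room temperature with GPX1, then reaction started with CHP; final 10 nM GPX1, 1 mM GSH, 0.5 mM CHP, 0.5 mM NADPH, 100 nM GR, 0.01% BSA, pH 7.5 Tris buffer. NADPH fluorescence (340/450 nm) read at 0 and 15 min.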

[5] = target: Phospholipid hydroperoxide glutathione peroxidase GPX4 (Homo sapiens) (UniProt P36969); test: Primary qHTS Assay for Inhibitors of Recombinant Selenoprotein Glutathione Peroxidase 4 (GPX4) (AID 1845192); note: nearly all actives have a fitted effect of over 65% in size
Sequence of Phospholipid hydroperoxide glutathione peroxidase GPX4 (Homo sapiens) (P36969 whole entry, looked up): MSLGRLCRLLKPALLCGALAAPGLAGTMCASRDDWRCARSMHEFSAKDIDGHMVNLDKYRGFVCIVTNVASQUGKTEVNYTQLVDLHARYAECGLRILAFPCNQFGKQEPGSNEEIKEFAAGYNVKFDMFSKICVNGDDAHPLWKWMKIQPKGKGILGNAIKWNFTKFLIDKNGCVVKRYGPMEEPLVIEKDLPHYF
In short: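 GR-coupled assay: recombinant GPX4 preincubated 30 min with compound at room temperature; final 200 nM GPX4, 1 mM GSH, 0.5 mM cumene hydroperoxide, 0.5 mM NADPH, 100 nM GR, 0.01% BSA, pH 7.5 Tris. NADPH fluorescence (340/450 nm) read at 0 and 15 min.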

[6] = target: Luciferin 4-monooxygenase (Photinus pyralis) (UniProt P08659); test: Primary firefly luciferase (FLuc) qHTS assay for identification of artifact compounds. (AID 1845220); conditions: outcome: dose series up to 54.1 µM unless noted; note: nearly all actives have a fitted effect of over 60% in size
In short: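 Enzymatic FLuc inhibition assay: compounds pre-exposed to luciferin/ATP (10 uM each) for 15 min, then purified P. pyralis enzyme at 10 nM added. Read-out: luminescence at 5 min.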

[7] = Primary fluorescence-based thiol-reactive (MSTI) qHTS assay for identification of artifact compounds. (AID 1845221);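 note: thiol-reactive compounds lower the probe fluorescence signal; nearly all actives have a fitted effect of over 65% in size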
In short: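 Compounds were incubated 1 h at room temperature in the dark with the MSTI probe (4 uM) in PBS pH 7.4, 2% DMSO. Signals were normalized between Acetyl-MSTI and MSTI.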

[8] = test system: Nanoluciferase (engineered Oplophorus gracilirostris luciferase); test: Primary Nanoluciferase (NLuc) qHTS assay for identification of artifact compounds. (AID 1845222);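 note: NLuc secreted into diluted conditioned medium of S16 cells; 0% = DMSO and -100% = no enzyme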
In short: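 S16 cell supernatant NLuc, 1:55; cpds qHTS; 15 min RT dark; Nano-Glo substrate 1:100, 5 min; luminescence; Hill fit of % inhibition.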

[9] = test system: CRL-7250; test: Cytotoxic Profiling of Annotated Libraries Using Quantitative High-Throughput Screening (AID 1296008); conditions: Five cell lines viability, CellTiter-Glo ATP luminescence, 48-72 h; max response: stronger effect = lower value; note: nearly all actives have a fitted effect of over 60% in size; for max response: % is set by controls: 0 for no effect and ±100 for the full control effect
In short: (§1)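 Cells exposed to compounds for 48 or 72 hr at 37 degrees Celsius. Viability read as ATP-coupled luminescence with CellTiter-Glo after 10 min at room temperature.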

[10] = test system: HEK293; test: as above; conditions: Five cell lines viability, CellTiter-Glo ATP luminescence, 48-72 h; max response: stronger effect = lower value
In short: as §1

[11] = test system: HaCat; test: as above; conditions: Five cell lines viability, CellTiter-Glo ATP luminescence, 48-72 h; max response: stronger effect = lower value
In short: as §1

[12] = test system: NIH3T3; test: as above; conditions: Five cell lines viability, CellTiter-Glo ATP luminescence, 48-72 h; max response: stronger effect = lower value
In short: as §1

[13] = test system: C33A; test: Primary qHTS to identify gynecologic anti-cancer compounds using libraries of approved drugs and bioactive compounds (AID 1345084); conditions: Gynecologic cancer cell panel viability, ATPlite luminescence, 48 h; series mostly up to 57.5 µM; note: % is set by controls: 0 for no effect and ±100 for the full control effect; nearly all actives have a fitted effect of over 55% in size
In short: (§2)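 Luminescence from the ATPlite ATP-monitoring reagent indicates viable cell number; lower signal means cytotoxicity. Cells received compound 16 h after seeding and were exposed for 48 h across five concentrations.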

[14] = test system: CASKI; test: as above; conditions: Gynecologic cancer cell panel viability, ATPlite luminescence, 48 h; series mostly up to 57.5 µM
In short: as §2

[15] = test system: Es-2; test: as above; conditions: Gynecologic cancer cell panel viability, ATPlite luminescence, 48 h; series mostly up to 57.5 µM
In short: as §2

[16] = test system: Hek293T; test: as above; conditions: Gynecologic cancer cell panel viability, ATPlite luminescence, 48 h, control line for the selectivity index; series mostly up to 57.5 µM
In short: as §2

[17] = test system: OV90; test: as above; conditions: Gynecologic cancer cell panel viability, ATPlite luminescence, 48 h; series mostly up to 57.5 µM
In short: as §2

[18] = test system: PA-1; test: as above; conditions: Gynecologic cancer cell panel viability, ATPlite luminescence, 48 h; series mostly up to 57.5 µM
In short: as §2

[19] = test system: Tov-21-G; test: as above; conditions: Gynecologic cancer cell panel viability, ATPlite luminescence, 48 h; series mostly up to 57.5 µM
In short: as §2

[20] = test system: Tov112D; test: as above; conditions: Gynecologic cancer cell panel viability, ATPlite luminescence, 48 h; series mostly up to 57.5 µM
In short: as §2

CN1CCc2cc3c(cc2[C@H]1[C@@H]1OC(=O)c2c1ccc1c2OCO1)OCO3
inactive: Potency [1] | Potency [2] | Potency [3] | Potency [4] | Potency [5] | outcome [6] | Potency [7] | Potency [8] | max response [9] -0.453% | max response [10] -2.62% | outcome [11] | max response [12] -16.9% | Potency [13] | Potency [14] | Potency [15] | Potency [16] | Potency [17] | Potency [18] | Potency [19] | Potency [20]

Oc1ccc2c3c1O[C@H]1c4[nH]c5c(N=C=S)cccc5c4C[C@@]4(O)[C@@H](C2)N(CC2CC2)CC[C@]314
inactive: Potency [1] | Potency [4] | Potency [5] | Potency [7] | Potency [8] | max response [9] 1.1% | max response [10] -0.6% | outcome [11] | max response [12] -11% | Potency [13] | Potency [14] | Potency [15] | Potency [16] | Potency [17] | Potency [18] | Potency [19] | Potency [20]

CC(=O)O[C@@H]1[C@H]2CC[C@H]3[C@@](C)(O)[C@@H]4C[C@H](O)C(C)(C)[C@@]4(O)[C@H](O)C[C@@]13C[C@@]2(C)O
inactive: Potency [1] | Potency [2] | Potency [3] | Potency [4] | Potency [5] | outcome [6] | Potency [7] | Potency [8] | outcome [9] | max response [10] 2% | max response [11] -9.56% | max response [12] 4.65% | Potency [13] | Potency [14] | Potency [15] | Potency [16] | Potency [17] | Potency [18] | Potency [19] | Potency [20]

C/C=C(/C)C1C=CC2CC(C)CC(C)C2C1/C(O)=C1\C(=O)NC(CC(C)(O)C(=O)O)C1=O (stereo unspecified)
inactive: Potency [3] | Potency [4] | Potency [5] | outcome [6] inactive [at 25.7 µM] | Potency [8] | outcome [9] | max response [10] -1.39% | max response [11] -6.03% | max response [12] 1.49% | Potency [13] | Potency [14] | Potency [15] | Potency [16] | Potency [17] | Potency [18] | Potency [19] | Potency [20]

CC[C@H]1C2CC3[C@@H]4N(C)c5ccccc5[C@]45C[C@@H]([C@H]2[C@H]5O)N3[C@H]1O
inactive: Potency [1] | Potency [3] | Potency [4] | Potency [5] | outcome [6] | Potency [8] | max response [9] 3.45% | max response [10] 3.06% | outcome [11] | max response [12] 4.15% | Potency [13] | Potency [14] | Potency [15] | Potency [16] | Potency [17] | Potency [18] | Potency [19] | Potency [20]

COc1ccc(CN(C(=O)[C@@H](N)Cc2c(C)cc(C(N)=O)cc2C)[C@@H](C)c2ncc(-c3ccccc3)[nH]2)cc1C(=O)O
inactive: Potency [1] | Potency [2] | Potency [3] | Potency [4] | Potency [5] | outcome [6] | Potency [7] | Potency [8] | max response [9] -8.53% | max response [10] -8.03% | max response [11] 1.02% | max response [12] -6.08% | Potency [13] | Potency [14] | Potency [15] | Potency [16] | Potency [17] | Potency [18] | Potency [19] | Potency [20]

CC(=O)O[C@H]1CN2CCC1CC2
inactive: Potency [1] | Potency [2] | Potency [3] | Potency [4] | Potency [5] | outcome [6] | Potency [7] | Potency [8] | max response [9] -2.3% | max response [10] -3.42% | max response [11] 1.98% | max response [12] 1.29% | Potency [13] | Potency [14] | Potency [15] | Potency [16] | Potency [17] | Potency [18] | Potency [19] | Potency [20]

COCC(C(=O)OC1CC2CCC(C1)N2C)c1ccccc1 (stereo unspecified)
inactive: Potency [1] | Potency [2] | Potency [3] | Potency [4] | Potency [5] | outcome [6] | Potency [7] | Potency [8] | max response [9] -5.38% | max response [10] -0.619% | outcome [11] | max response [12] 3.79% | Potency [13] | Potency [14] | Potency [15] | Potency [16] | Potency [17] | Potency [18] | Potency [19] | Potency [20]

C=CCN1CCC2(C)c3cc(O)ccc3C[C@H]1[C@H]2C
inactive: Potency [1] | Potency [2] | Potency [3] | Potency [5] | outcome [6] | Potency [7] | Potency [8] | max response [9] -1.35% | max response [10] -5.37% | max response [11] -10.4% | max response [12] 1.43% | Potency [13] | Potency [14] | Potency [15] | Potency [16] | Potency [17] | Potency [18] | Potency [19] | Potency [20]

CC1(C)C(=O)N(c2ccc(C#N)c(C(F)(F)F)c2)C(=O)N1CCCCO
inactive: Potency [1] | Potency [2] | Potency [3] | Potency [4] | Potency [5] | outcome [6] | Potency [7] | Potency [8] | max response [9] -11% | max response [10] -15.9% | max response [11] -18.8% | max response [12] -6.14% | Potency [13] | Potency [14] | Potency [15] | Potency [16] | Potency [17] | Potency [18] | Potency [19] | Potency [20]

C#CCO[C@H]1CN2CCC1CC2
inactive: Potency [1] | Potency [2] | Potency [3] | Potency [4] | Potency [5] | outcome [6] | Potency [7] | Potency [8] | max response [9] -0.287% | max response [10] -18.5% | max response [11] 2.85% | max response [12] 2.27% | Potency [13] | Potency [14] | Potency [15] | Potency [16] | Potency [17] | Potency [18] | Potency [19] | Potency [20]
